In the supplement of paper PMC10849652:
Targets with a hit are over-represented here; the source holds about 7,900 in all. About 0.6% of all pairs of compound and target were hits. A number with no mark means an inactive call.

Each target was assayed with CC1=C(C(CC(=O)N1)C2=CC=C(C=C2)C(F)(F)F)C(=O)NC3=C(C=C4C(=C3)C=NN4)F (assay: log2 fold change, soluble protein after heating vs DMSO (PISA); higher = thermal stabilisation; K562 cells, 10 uM, 30 min; active = over 0.2 and 3.5 SD of the protein, either way, in both replicates (recomputed)).
Summary of the method: (§1)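 Aliquots of K562 cells (2×10^6 cells/mL) treated with 10 μM compound for 30 min were heated for 3 min over 48°C-58°C. After pooling and extraction in PBS with 0.5% NP-40 at 4°C, soluble protein from a 21,000xg, 90 min spin was quantified by TMTpro 16plex LC-MS/MS with channel sums equalised. Thermal stability is expressed against control samples, from duplicates, as a log2 fold change.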

UniProt Q96EV2, sequence (Q96EV2 whole entry, looked up): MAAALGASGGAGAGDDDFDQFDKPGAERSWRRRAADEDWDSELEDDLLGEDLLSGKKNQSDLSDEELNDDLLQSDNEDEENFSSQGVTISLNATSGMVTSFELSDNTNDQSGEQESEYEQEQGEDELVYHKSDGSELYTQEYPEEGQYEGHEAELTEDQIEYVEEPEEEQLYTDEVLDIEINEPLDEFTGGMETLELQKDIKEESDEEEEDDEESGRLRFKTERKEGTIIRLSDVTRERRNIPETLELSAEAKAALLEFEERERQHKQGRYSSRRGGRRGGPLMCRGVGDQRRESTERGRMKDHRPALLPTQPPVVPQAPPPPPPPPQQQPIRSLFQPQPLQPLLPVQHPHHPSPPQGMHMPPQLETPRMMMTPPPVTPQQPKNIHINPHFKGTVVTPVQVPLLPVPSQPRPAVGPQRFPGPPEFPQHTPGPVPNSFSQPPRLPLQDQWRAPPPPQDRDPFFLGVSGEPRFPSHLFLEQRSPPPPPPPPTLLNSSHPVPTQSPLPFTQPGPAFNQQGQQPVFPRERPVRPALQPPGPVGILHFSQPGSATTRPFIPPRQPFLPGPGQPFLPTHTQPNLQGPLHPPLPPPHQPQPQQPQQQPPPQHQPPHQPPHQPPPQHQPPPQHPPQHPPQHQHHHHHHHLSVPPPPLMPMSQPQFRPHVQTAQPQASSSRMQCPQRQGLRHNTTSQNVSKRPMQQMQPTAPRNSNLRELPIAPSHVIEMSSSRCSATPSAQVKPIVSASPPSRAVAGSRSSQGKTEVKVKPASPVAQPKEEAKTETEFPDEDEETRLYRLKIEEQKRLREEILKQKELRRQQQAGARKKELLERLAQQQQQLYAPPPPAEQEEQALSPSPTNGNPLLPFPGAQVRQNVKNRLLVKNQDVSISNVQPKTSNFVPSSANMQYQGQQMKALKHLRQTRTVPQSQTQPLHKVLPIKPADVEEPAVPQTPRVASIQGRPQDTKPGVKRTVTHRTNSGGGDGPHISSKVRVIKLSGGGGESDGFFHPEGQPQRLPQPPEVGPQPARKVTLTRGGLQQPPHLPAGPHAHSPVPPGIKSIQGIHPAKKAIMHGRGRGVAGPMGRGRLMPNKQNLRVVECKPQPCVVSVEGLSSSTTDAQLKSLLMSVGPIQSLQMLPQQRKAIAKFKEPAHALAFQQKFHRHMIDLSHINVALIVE
UniProt Q53H47, sequence (Q53H47 whole entry, looked up): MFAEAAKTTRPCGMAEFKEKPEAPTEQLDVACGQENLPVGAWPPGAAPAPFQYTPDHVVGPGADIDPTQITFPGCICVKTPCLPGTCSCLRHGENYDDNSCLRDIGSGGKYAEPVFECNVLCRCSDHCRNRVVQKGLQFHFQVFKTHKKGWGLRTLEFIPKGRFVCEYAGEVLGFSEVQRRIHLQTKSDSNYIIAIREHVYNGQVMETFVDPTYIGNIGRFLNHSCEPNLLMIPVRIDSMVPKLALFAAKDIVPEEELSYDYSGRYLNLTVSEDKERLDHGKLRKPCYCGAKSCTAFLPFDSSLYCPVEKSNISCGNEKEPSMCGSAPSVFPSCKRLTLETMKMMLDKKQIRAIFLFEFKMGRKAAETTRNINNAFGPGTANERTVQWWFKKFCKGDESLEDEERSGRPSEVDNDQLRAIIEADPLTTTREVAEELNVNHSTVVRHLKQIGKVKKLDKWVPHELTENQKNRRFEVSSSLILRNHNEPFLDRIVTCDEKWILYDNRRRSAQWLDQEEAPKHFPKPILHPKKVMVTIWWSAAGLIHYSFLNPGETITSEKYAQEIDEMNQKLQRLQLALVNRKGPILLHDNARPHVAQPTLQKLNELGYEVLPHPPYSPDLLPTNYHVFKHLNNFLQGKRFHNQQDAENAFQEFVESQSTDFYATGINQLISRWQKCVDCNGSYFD
UniProt Q5JTH9, sequence (Q5JTH9 whole entry, looked up): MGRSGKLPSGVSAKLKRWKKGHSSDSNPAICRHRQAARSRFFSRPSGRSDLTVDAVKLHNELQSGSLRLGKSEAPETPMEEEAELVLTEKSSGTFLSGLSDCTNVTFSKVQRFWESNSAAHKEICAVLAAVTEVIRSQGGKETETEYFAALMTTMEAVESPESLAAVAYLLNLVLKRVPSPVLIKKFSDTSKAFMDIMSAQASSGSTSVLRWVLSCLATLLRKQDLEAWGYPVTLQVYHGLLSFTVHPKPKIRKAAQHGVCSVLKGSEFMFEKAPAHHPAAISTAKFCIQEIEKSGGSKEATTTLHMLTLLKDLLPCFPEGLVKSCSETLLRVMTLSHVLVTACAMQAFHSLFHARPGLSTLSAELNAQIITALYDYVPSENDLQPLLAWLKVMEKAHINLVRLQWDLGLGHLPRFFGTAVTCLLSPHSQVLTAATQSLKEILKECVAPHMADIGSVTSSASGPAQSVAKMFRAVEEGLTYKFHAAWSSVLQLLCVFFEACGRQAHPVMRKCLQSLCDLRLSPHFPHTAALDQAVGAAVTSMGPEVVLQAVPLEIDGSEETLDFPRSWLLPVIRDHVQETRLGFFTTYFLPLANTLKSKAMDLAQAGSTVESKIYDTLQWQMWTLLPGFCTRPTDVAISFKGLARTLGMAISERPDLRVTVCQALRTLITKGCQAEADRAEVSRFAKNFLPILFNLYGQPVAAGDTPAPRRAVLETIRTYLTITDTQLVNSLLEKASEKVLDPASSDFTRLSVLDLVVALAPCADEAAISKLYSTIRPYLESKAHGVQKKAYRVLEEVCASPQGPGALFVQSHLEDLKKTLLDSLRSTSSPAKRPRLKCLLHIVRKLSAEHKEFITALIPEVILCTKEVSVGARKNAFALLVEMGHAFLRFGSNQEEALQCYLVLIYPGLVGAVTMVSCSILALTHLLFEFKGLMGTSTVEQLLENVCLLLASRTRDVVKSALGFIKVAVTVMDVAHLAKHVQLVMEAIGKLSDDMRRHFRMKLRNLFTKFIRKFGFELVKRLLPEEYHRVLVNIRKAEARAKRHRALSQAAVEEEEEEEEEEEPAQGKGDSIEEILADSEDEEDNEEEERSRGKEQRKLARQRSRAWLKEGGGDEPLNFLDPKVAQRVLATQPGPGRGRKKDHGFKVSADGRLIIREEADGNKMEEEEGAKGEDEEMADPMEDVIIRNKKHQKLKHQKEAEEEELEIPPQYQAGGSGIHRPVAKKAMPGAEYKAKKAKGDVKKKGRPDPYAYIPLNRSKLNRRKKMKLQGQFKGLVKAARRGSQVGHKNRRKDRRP
UniProt P41440, sequence (P41440 whole entry, looked up): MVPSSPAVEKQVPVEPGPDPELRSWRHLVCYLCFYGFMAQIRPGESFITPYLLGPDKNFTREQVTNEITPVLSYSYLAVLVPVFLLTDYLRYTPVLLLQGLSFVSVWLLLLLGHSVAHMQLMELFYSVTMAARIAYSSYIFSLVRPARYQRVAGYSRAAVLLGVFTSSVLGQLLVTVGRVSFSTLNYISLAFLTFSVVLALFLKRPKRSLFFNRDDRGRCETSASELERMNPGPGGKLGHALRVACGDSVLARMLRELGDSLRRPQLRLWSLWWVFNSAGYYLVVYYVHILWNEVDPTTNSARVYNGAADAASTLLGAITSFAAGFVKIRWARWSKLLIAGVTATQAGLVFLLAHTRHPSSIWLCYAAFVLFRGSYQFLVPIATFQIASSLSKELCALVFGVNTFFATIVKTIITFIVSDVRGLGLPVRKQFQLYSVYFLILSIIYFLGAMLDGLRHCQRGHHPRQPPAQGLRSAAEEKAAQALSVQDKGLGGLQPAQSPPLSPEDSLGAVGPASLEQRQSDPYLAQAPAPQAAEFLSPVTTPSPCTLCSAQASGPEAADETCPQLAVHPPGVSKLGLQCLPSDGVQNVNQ
UniProt Q6NT16, sequence (Q6NT16 whole entry, looked up): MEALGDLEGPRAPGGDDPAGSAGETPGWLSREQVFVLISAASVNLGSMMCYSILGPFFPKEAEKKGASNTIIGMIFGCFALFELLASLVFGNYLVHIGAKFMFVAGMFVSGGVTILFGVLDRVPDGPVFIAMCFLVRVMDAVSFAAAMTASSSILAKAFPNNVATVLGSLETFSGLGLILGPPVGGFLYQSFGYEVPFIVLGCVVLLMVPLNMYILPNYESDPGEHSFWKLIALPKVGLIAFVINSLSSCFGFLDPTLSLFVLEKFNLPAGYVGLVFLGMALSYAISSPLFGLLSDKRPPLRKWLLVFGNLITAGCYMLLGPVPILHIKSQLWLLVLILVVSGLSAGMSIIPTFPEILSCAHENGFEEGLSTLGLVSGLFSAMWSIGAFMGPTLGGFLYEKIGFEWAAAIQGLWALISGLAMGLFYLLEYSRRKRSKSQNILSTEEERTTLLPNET
UniProt Q96ER3, sequence (Q96ER3 whole entry, looked up): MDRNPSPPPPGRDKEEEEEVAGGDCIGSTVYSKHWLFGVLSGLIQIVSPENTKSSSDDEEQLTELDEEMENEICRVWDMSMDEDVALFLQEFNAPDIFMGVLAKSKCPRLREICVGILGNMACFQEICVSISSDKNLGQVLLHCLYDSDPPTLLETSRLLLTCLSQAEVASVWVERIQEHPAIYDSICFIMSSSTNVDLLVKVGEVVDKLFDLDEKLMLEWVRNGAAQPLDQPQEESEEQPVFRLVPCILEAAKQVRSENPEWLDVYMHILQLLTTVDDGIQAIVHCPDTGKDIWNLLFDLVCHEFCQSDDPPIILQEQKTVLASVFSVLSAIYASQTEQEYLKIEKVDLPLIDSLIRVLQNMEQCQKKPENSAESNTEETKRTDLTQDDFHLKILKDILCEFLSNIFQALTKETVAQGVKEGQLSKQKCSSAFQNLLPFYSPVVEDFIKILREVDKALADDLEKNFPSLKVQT
UniProt O43665, sequence (O43665 whole entry, looked up): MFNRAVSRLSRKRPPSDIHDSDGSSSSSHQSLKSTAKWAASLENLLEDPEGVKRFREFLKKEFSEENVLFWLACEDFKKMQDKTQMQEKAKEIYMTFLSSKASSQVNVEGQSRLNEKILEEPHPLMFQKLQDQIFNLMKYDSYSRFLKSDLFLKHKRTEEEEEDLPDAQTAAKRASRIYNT
UniProt Q8N5L8, sequence (Q8N5L8 whole entry, looked up): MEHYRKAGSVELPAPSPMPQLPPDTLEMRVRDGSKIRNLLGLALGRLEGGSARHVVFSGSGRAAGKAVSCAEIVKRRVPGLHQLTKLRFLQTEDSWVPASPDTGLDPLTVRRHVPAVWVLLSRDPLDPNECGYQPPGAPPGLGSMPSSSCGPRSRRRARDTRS

Target	log2 fold change
RPS6KA1 isoform 2 (UniProt Q15418)	0.017
RRP9 (UniProt O43818)	0.136
SLC19A1 (UniProt P41440)	-0.045
RBM12 (UniProt Q9NTZ6)	0.012
RNF167 (UniProt Q9H6Y7)	0.064
SEPTIN5 (UniProt Q99719)	-0.005
RUNX1 isoform 8 (UniProt Q01196)	0.076
RAP1GDS1 isoform 5 (UniProt P52306)	0.011
RBM33 (UniProt Q96EV2)	0.001
RSRC2 (UniProt Q7L4I2)	0.028
RGS10 (UniProt O43665)	-0.008
SEC31A (UniProt O94979)	0.016
RPTOR (UniProt Q8N122)	-0.03
RPS16 (UniProt P62249)	0.057
RELA (UniProt Q04206)	-0.022
RCOR1 (UniProt Q9UKL0)	0.025
SETMAR (UniProt Q53H47)	0.012

Target	log2 fold change
RAB5C isoform 2 (UniProt P51148)	0.028
ROCK2 (UniProt O75116)	0.29 (active)
ROCK1 (UniProt Q13464)	0.249 (active)
SLC18B1 (UniProt Q6NT16)	0.05
SAAL1 (UniProt Q96ER3)	0.026
RPS2 (UniProt P15880)	0.032
RPP25L (UniProt Q8N5L8)	-0.014
RECQL (UniProt P46063)	-0.031
RABGAP1L isoform 3 (UniProt Q5R372)	-0.137
RRP12 (UniProt Q5JTH9)	-0.051
SCD (UniProt O00767)	0.024
SESN2 (UniProt P58004)	0.041
RPS9 (UniProt P46781)	0.005
RSRC1 (UniProt Q96IZ7)	-0.012
RAB8B (UniProt Q92930)	0.019
RBM8A (UniProt Q9Y5S9)	-0.029

The targets below were run with CC1=C(C2=C(C=C1)C(=O)C3=CC=CC=C3N2CCCN)C in the same assay as above.
Summary of the method: as §1

Target	log2 fold change
RPS6KA1 isoform 2 (UniProt Q15418)	0.018
RRP9 (UniProt O43818)	-0.432 (active)
SLC19A1 (UniProt P41440)	0.073
RBM12 (UniProt Q9NTZ6)	-0.007
RNF167 (UniProt Q9H6Y7)	0
SEPTIN5 (UniProt Q99719)	0.011
RAP1GDS1 isoform 5 (UniProt P52306)	0.008
RBM33 (UniProt Q96EV2)	-0.282 (active)
RSRC2 (UniProt Q7L4I2)	0.016
RGS10 (UniProt O43665)	0.015
SEC31A (UniProt O94979)	0.095
RPTOR (UniProt Q8N122)	0.009
RPS16 (UniProt P62249)	-0.6 (active)
RELA (UniProt Q04206)	-0.054
RCOR1 (UniProt Q9UKL0)	0.021
SETMAR (UniProt Q53H47)	0.509 (active)

Target	log2 fold change
RAB5C isoform 2 (UniProt P51148)	-0.032
ROCK2 (UniProt O75116)	0
ROCK1 (UniProt Q13464)	-0.013
SLC18B1 (UniProt Q6NT16)	-0.036
SAAL1 (UniProt Q96ER3)	0.239 (active)
RPS2 (UniProt P15880)	-0.682 (active)
RPP25L (UniProt Q8N5L8)	-0.288 (active)
RECQL (UniProt P46063)	0.266 (active)
RABGAP1L isoform 3 (UniProt Q5R372)	0.055
RRP12 (UniProt Q5JTH9)	-0.107
SCD (UniProt O00767)	-0.027
SESN2 (UniProt P58004)	-0.017
RPS9 (UniProt P46781)	-0.585 (active)
RSRC1 (UniProt Q96IZ7)	0.047
RAB8B (UniProt Q92930)	0.004
RBM8A (UniProt Q9Y5S9)	0.027
